# Source: PubChem BioAssay (Broad Institute)
# aSyn UTR act: Activators via SNCA 5'UTR binding, MLPCN. activity score, % (tested at 7.5 µM), hits read low. alpha-synuclein 5'UTR reporter, activators screen. 300,000 tested, 7.1% active; in the data active = activity score below about -60%
# * hit, by the source's call. A selection follows.
SMILES,aSyn UTR act
CC(C)(C)C1CCc2c(sc3c2C(=O)NC(c2ccco2)N3)C1 (configuration not stated),-186*
Nc1nc(Nc2ccccc2)nc(NCc2ccccc2)c1[N+](=O)[O-],84
O=c1c(C=NCCN2CCNCC2)c(-c2ccccc2)[nH]n1-c1ccc([N+](=O)[O-])cc1,-94*
CCOc1ccc(N(CC(=O)Nc2ccccc2OC)S(=O)(=O)c2ccccc2)cc1,123
Cc1cc(C)c2cc(C#N)c(N3CCCN(C(=S)NCCCN(C)C)CC3)nc2c1,96
CCOC(=O)/C(C#N)=C1/C=CN(c2ccc(C)cc2)C=N1,-97*
Cn1ccc(C(=O)Nc2ccc(Br)cc2Br)n1,-79*
c1ccc(C2=NNC(c3ccccn3)=NN2)nc1,-118*
COc1cccc(NC(=O)c2cccc(OC)c2OC)c1,-168*
CC(=O)NC(c1ccc(C)cc1)c1cc(Cl)c2cccnc2c1O (configuration not stated),60
Cc1cc(N2CCN(C)CC2)nc2ccc(NC(=S)NCc3cccs3)cc12,-78*
COc1ccccc1N1CCN(c2ccc(-c3ccccc3)nn2)CC1,79
O=C(Nc1sc2c(c1C(=O)O)CCC2)c1ccco1,-62*
CCNc1nc(Oc2ccc(C#N)cc2)cc(C(F)(F)F)n1,59
CC(C)C(=O)Nc1nc(-c2ccc3c(c2)CCN3C(=O)C2CC2)cs1,-101*
C=CCn1c(N)c(C(=O)Nc2ccccc2)c2nc3ccccc3nc21,60
O=c1cnnc(N/N=C/c2ccccn2)[nH]1,75
O=C(Cc1ccccc1F)Nc1nc(-c2ccc(F)c(F)c2)cs1,-85*
O=C(N/N=C1\C(=O)c2cccc3cccc1c23)c1ccc(O)cc1,-137*
O=C(/C=C/Nc1ccc(F)c(F)c1)c1cccs1,-374*
Cc1ccc(O)c(NC(=O)c2cc(-c3ccccc3)on2)c1,-254*
Nc1nc(-c2cc(-c3ccccc3)no2)cs1,-174*
CCCNC(=O)C(=O)Nc1ccc2c(c1)N(S(=O)(=O)c1cccs1)CCC2,-79*
O=C(N/N=C/c1cnc2ccccc2n1)c1cccc(F)c1,-120*
CC(C)=NNc1nc(-c2ccccc2)cs1,-182*
SMILES,aSyn UTR act
Cc1nccc(-c2ccc(-n3cnc4ccccc43)cc2)n1,-96*
COc1ccc(OCc2cc(C(=O)N3CCC(OC)CC3)no2)c2ccccc12,-69*
CN(C)CCCN(C(=O)c1cc(-c2cccs2)nc2ccccc12)c1nc2ccc(F)cc2s1,99
O=C(O)c1ccc(N/N=C/C=C/c2ccccc2)cc1,-125*
CCc1ccc(NC(=O)c2onc(C)c2Cl)cc1,-182*
O=C(Nc1ccc(Br)cc1Cl)c1ccc2c(=O)n3c(nc2c1)CCC3,-190*
Cc1cc(N/N=C/c2cccc(Br)c2)nc2ccccc12,-241*
COc1ccc(-c2csc(Nc3ccccc3)[n+]2Cc2ccccc2)cc1,-95*
Cc1ccc(C(=O)Cn2c(=N)n(N)c3ccccc32)cc1,-166*
Cc1ccc(CNc2nc(C)cs2)cc1,-112*
CCc1c(C)sc(NC(=O)c2cccs2)c1C#N,-158*
c1ccc2c(-c3nc(-c4ccncc4)no3)cccc2c1,-272*
CC(C)COc1ccc(C(=O)Nc2ccc(SC(F)F)cc2)cc1,-90*
Cc1ccc(C)c(NC(=O)COC(=O)c2cccc3c2C(=O)c2ccccc2C3=O)c1,55
Cc1ccc(NC(=O)C2=C(O)c3sccc3N(C)S2(=O)=O)cc1,-101*
CC1CCC/C(=C\Nc2ccc(C(=O)O)cc2)C1=O (configuration not stated),-121*
CC(C)(C)c1cc(NC(=O)c2cccc([N+](=O)[O-])c2)no1,-111*
Cc1ccc(OCC(=O)Nc2ccccc2C(N)=O)cc1,-98*
COc1ccc(Nc2oc(COc3ccc(Cl)cc3)nc2C#N)cc1,91
NC(=O)COc1ccc2cc(-c3ccc(F)cc3)c(=O)oc2c1,-75*
Cn1ccsc1=NC(=O)c1ccc(OC(F)(F)F)cc1,-77*
COc1ccc(-c2cc(CS(=O)(=O)c3ccccc3)on2)cc1,-158*
CCN(CC)C(=O)CSc1nc2ccc(NC(=O)CSc3nccn3C)cc2s1,-65*
C=CCC(CC(O)COCCC)C(=O)NNC(=S)Nc1ccccc1 (configuration not stated),-113*
O=c1cc(N2CCOCC2)cnn1-c1ccccc1,-123*
SMILES,aSyn UTR act
CCCN(CCC)S(=O)(=O)c1ccc(C(=O)Nc2nnc(-c3cccc(OC)c3)o2)cc1,70
Cc1cccc(NC(=O)c2ccc(Cl)c(S(=O)(=O)N3CCCC3)c2)n1,-68*
Cc1ccn2cc(-c3cccc(NC(=O)c4cccs4)c3)nc2c1,-85*
CCOc1ccc2oc(C(=O)NCC3CCCO3)c(C)c2c1 (configuration not stated),-100*
Fc1cccc(Cl)c1CSc1nnc(-c2ccncc2)o1,-109*
O=C(NCCOc1ccccc1)c1cncc(Br)c1,-92*
O=C(NC1CCN(Cc2ccccc2)CC1)c1ccc(Cn2c(=S)[nH]c3ccc(N4CCOCC4)cc3c2=O)cc1,-92*
C=CCNc1nc(C(=O)OCC(=O)c2ccc(OC)cc2OC)cs1,-82*
